Experimental data: PubChem BioAssay (NCI)
This is part of a sample that, as a whole, favours compounds with a hit. Of some 79,000 tested, about 15% had one in any assay. Values without a mark were called inactive. Activity calls are given as the source filed them. Rule as the data show it: active = growth inhibition above about 70%; inactive = the rest. Where a SMILES comes first, the peptide text is derived from it.

What was measured:
[1] = NCI Yeast Anticancer Drug Screen. Data for the rad50 strain (AID 155);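 also: 0% = growth of vehicle-only cultures of the same strain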; conditions: S. cerevisiae rad50 strain growth inhibition; at 50.0 µM; hits give high values
How it was run: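 Relative growth inhibition (compound vs vehicle) was measured in yeast with a defined repair-gene alteration.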

[2] = NCI Yeast Anticancer Drug Screen. Data for the mec2-1 strain (AID 157); conditions: S. cerevisiae mec2-1 strain, at 50.0 µM, hits give high values
How it was run: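 Test agents were screened against the mec2-1 yeast strain, with defined DNA repair or cell cycle alteration. Growth was scored as inhibition against vehicle-only controls.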

[3] = NCI Yeast Anticancer Drug Screen. Data for the sgs1 mgt1 strain (AID 161);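 also: 0% = growth of cultures given vehicle only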; conditions: S. cerevisiae sgs1 mgt1 strain, at 50.0 µM, hits give high values
How it was run: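 Inhibition of yeast growth, normalised to vehicle-treated controls, is reported for a strain bearing genetic alterations in DNA damage repair.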

[4] = NCI Yeast Anticancer Drug Screen. Data for the cln2 rad14 strain (AID 165);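 also: 0% = growth equal to vehicle treated cultures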; conditions: S. cerevisiae cln2 rad14 strain, at 50.0 µM, hits give high values
How it was run: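 Growth of compound-exposed yeast (cln2 rad14 genotype) measured and expressed as inhibition relative to vehicle.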

[5] = NCI Yeast Anticancer Drug Screen. Data for the bub3 strain (AID 167); conditions: S. cerevisiae bub3 mutant strain, at 50.0 µM, hits give high values
How it was run: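 Screening used yeast with an engineered genetic alteration affecting cell cycle control. Compound-exposed cultures were compared with vehicle cultures, and reduced growth was taken as inhibition.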

[6] = NCI Yeast Anticancer Drug Screen. Data for the mlh1 rad18 strain (AID 175); conditions: S. cerevisiae mlh1 rad18 strain growth inhibition; at 50.0 µM; hits give high values
How it was run: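 In this whole-cell yeast screen, a strain with altered DNA damage repair is challenged with compound, and its growth is measured against matched vehicle-treated controls.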

Compound | growth inhibition [1] | growth inhibition [2] | growth inhibition [3] | growth inhibition [4] | growth inhibition [5] | growth inhibition [6]
CC(C)=CCc1c(O)ccc(C(=O)[C@H]2C(c3ccc(O)cc3O)CC(C)=C[C@@H]2c2c(O)cc(O)c3c(=O)c(CC=C(C)C)c(-c4ccc(O)cc4O)oc23)c1O (some centres not stated) | 88.4% (active) | 90% (active) | 92% (active) | 89% (active) | 90.2% (active) | 89.8% (active)
CCOc1ccccc1C(=O)Nc1cc(Cl)ccc1Cl | 6.8% | -18.1% | -7.45% | -4.8% | -15.1% | 2.85%
CCOC(=O)C(NC(=O)/C=C\C(=O)O)C(C)C (configuration not stated) | 3.7% | 22.1% | 2.55% | 23.9% | 15.4% | 35.2%
CCCCOC(=O)C(N)Cc1ccccc1 (configuration not stated) | -20.4% | -2.3% | -5.65% | -44.5% | 23.6% | -22.2%
Cc1c2oc3c(C)ccc(C(=O)NCc4cccnc4)c3nc-2c(C(=O)NCc2cccnc2)c(N)c1=O | 42.6% | -0.85% | -6.85% | 7.55% | 2.6% | 13.1%
CN(C)CCC(OC(=O)c1ccccc1Cl)c1ccccc1 (configuration not stated) | -6.9% | 10.1% | 13.7% | 17.2% | 8.75% | 13.1%
CCOC(=O)c1ccc(N=C(N)N)cc1 | 23% | 9.85% | 19.8% | 11% | 17.2% | 19.6%
CC1OC(OC2C(OC3C(OC4CCC5(C)C(CCC6(C)C5CC=C5C7CC(C)(C)CCC7(C(=O)O)CCC56C)C4(C)C)OCC(O)C3O)OC(CO)C(O)C2O)C(O)C(O)C1O (configuration not stated) | 92.8% (active) | 94.4% (active) | 94.3% (active) | 92.3% (active) | 93.8% (active) | 93.8% (active)
CC(=O)C(C)(C)OC(=O)COc1ccc(Cl)cc1 | -39% | -2.75% | -9.45% | 43.4% | 32.3% | -24.6%
CN(C)CCC(C(=O)NCc1ccccc1)C(=O)NCc1ccccc1 | -6.1% | -9.95% | 1.3% | -17.4% | -2.55% | -17.2%
CC(=O)Nc1nnnn1C | -3.05% | -2.3% | 0.45% | -40.1% | -1.9% | -10.9%
Cc1ccc(S(=O)(=O)/N=[N+](\[O-])c2ccc(N(C)C)cc2)cc1 | -32.4% | -3.35% | -7.55% | -35.7% | -7.8% | -3.35%
CC(C)(C)OC(=O)N1CCCC1C(=O)Oc1ccc([N+](=O)[O-])cc1 (configuration not stated) | 31.6% | 19.4% | 11.4% | 3.55% | 6.25% | 58.5%
CCc1nc2c([nH]1)C(=O)c1ccccc1C2=O | 68.1% | 19.2% | 44.2% | 9.25% | 18.7% | 42%
O=C1CSSCC(=O)NCCCN1 | 2.25% | 1.15% | -5.35% | 0.8% | 2.55% | 28.2%
Nc1ccc2cccc(N)c2n1 | 34.5% | 12.2% | 8.85% | 5.9% | -5.65% | -0.55%
CCCCCCCCN(CCCCCCCC)CC(O)c1ccc2cc(Br)c3ccccc3c2c1 (configuration not stated) | 25.9% | 26.2% | 46.5% | 47.1% | 24% | 49.4%
O=C(O)CCCCCCCCC(=O)O | -7.55% | -39% | 7.9% | -12.6% | -23.8% | -17.6%
O=C(Nc1ccc([N+](=O)[O-])cc1)N(c1ccccc1)c1cc(N2CCOCC2)ccn1 | 40.7% | 16.6% | 9.1% | 13.8% | 5.8% | 34.9%
CC(=O)ON(C(=O)c1ccccc1)c1ccccc1 | -1.7% | 0.95% | 4.3% | -5.15% | 7.05% | 12.1%
Cc1cccc(/C=N/Nc2ccc([N+](=O)[O-])cc2[N+](=O)[O-])c1C | 11.2% | -6% | -5.1% | -11.2% | -15.6% | 4%

Compound | growth inhibition [1] | growth inhibition [2] | growth inhibition [3] | growth inhibition [4] | growth inhibition [5] | growth inhibition [6]
CSc1ncnc2c1ncn2CCC(=O)O | -33.9% | 11.4% | -42.1% | 8.8% | -13.9% | -19.4%
CCCCCCCCCCCCCCCCOCC(CCl)OP(=O)(O)OP(=O)(O)OCC1OC(n2ccc(N)nc2=O)C(O)C1O (configuration not stated) | -33.3% | -38.9% | 15.1% | -35% | -37.4% | -95.4%
O=C(O)CSc1nc2c(Cl)c(Cl)c(Cl)cc2[nH]1 | -11.7% | -14.1% | 2% | 1.6% | 13.2% | -9.9%
O=C(O)c1ccccc1SC(Sc1ccccc1C(=O)O)c1ccc2c(c1)OCO2 | 11.3% | -11.9% | 2.85% | -11.6% | 33.6% | 28%
Clc1ccccc1C1OCCCO1 | -0.95% | 15.1% | -22.4% | -29.8% | -8.1% | -6.1%
OCC1OC(O)CC1O (configuration not stated) | -15.2% | -10.5% | -3.9% | 9.05% | -5.75% | -0.05%
O=C(O)c1cc(-c2ccccc2)ccc1O | 27.8% | -70.3% | 12.6% | 25.2% | -2.6% | 46.6%
CCOC(=O)CNC(=O)C(Cc1ccccc1)NC(=O)C(N)CC(=O)O (stereo not drawn) (H-Asp-Phe-Gly-OEt; configuration not given here) | -18.6% | -42.4% | -12.1% | -19.9% | -13.4% | -25%
CCCCOC1CCC(O)C2CCCCC12 (configuration not stated) | 5.15% | -2.5% | -1.9% | -0.7% | -0.95% | 9.85%
CC/C(=N/NC(=O)c1ccccc1)c1ccccc1 | -18.9% | 9.5% | 8.7% | -19.4% | 8.5% | -17.7%
O=C(Nc1cccc(O)c1)C(O)C(O)C(O)C(O)CO (configuration not stated) | -10.8% | 14.4% | 18.2% | 10.6% | 9.05% | 10.9%
COc1ccc(C2OCC(c3ccccc3)O2)cc1 (configuration not stated) | -13.4% | -7.65% | -18.5% | -37% | 3.15% | -29.1%
CCOC(=O)c1cnc2nc[nH]n2c1=O | -52.8% | -54.5% | -11.2% | 11.6% | -67% | -36.5%
CN1CC2=C(NC(=S)NC2c2ccccc2)/C(=C/c2ccccc2)C1 (configuration not stated) | -14.5% | -8.75% | 5.65% | 6.8% | 22.4% | -13.2%
Cc1ccc(Oc2cc(C)ccc2P(=O)(O)O)cc1 | 6.5% | 1.4% | 22.2% | 26.1% | -23.7% | 23.1%
O=C1NC(=S)S/C1=C\c1ccncc1 | 12.4% | -7.4% | -10.4% | 0.9% | 0.05% | -19.1%
COc1cccc(C(C#N)c2cnc3ccccc3n2)c1 (configuration not stated) | 27.4% | 14.6% | 10.1% | 33.2% | 37.1% | 27.4%
Cc1ccc(P(=O)(O)O)cc1C | -18.2% | -7.3% | 0.3% | -2.1% | -7.75% | -10.4%
CCCN(CCC)S(=O)(=O)c1ccc(NC(=O)OC2CCCCC2)cc1 | 37.1% | 2.25% | 23.6% | 13.1% | -4.7% | 17.9%
COc1ccc(Cc2cc(OC)c(OC)c(OC)c2)cc1O | 2.2% | 11.4% | -16.4% | -22.1% | 19.9% | -21.2%
CCCCNc1nc(SC)nc2nc[nH]c12 | -9.35% | -9.65% | -41.1% | -21.2% | -26.4% | -3.9%
